Experimental data published in PubChem BioAssay.
Unmarked numbers belong to inactive results. For some of these results: Measured potencies and affinities stand elsewhere. Calls of active or inactive are those of the source. Unless noted, no rule for the calls is given here.

Assays:
[1] = antimalarial activity against Dd2 strain (AID 2302;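 active = growth inhibition above 50% at the single 2 µM test dose, taken to imply half-maximal potency below 2 µM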;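 also: 0% = DMSO untreated growth and 100% = chloroquine plus artemisinin killed control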); details: P. falciparum Dd2 in RBCs, LDH growth readout, 72 h; at 2 µM; hits give high values
[2] = human hepatoma cell viability loss – ATP luminescence, cytotoxicity control for P. falciparum antimalarial project, primary screen (AID 2303;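 active = inhibition above 50%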;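 also: 0% = DMSO wells and 100% = digitonin-killed cells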); details: HepG2 viability, 24-48 h, at 10 µM, hits give high values
[3] = target: L-lactate dehydrogenase (Plasmodium falciparum (isolate CDC / Honduras)) (UniProt Q27743); experiment: PfLDH activity inhibition – cell lysate, 3D7 strain, counter-screen for P. falciparum growth inhibition project (AID 2304);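 also: 0% = vehicle and 100% = reference inhibitor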; details: P. falciparum 3D7 crude extract, LDH APAD/NBT absorbance; at 2 µM; hits give high values
L-lactate dehydrogenase (Plasmodium falciparum (isolate CDC / Honduras)), sequence (Q27743 whole entry, looked up): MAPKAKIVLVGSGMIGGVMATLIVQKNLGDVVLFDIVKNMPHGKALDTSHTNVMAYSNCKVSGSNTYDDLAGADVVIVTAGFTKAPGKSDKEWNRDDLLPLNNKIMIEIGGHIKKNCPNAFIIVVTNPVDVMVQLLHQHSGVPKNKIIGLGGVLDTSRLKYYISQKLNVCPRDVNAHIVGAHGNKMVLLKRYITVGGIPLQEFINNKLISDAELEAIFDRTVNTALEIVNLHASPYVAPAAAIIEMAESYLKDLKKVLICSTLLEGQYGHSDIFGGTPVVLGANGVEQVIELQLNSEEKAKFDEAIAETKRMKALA

[4] = inhibition of 3D7 malaria parasite growth – strain 3D7 (AID 2306);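 also: 0% = DMSO wells and 100% = chloroquine plus artemisinin control wells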; details: P. falciparum 3D7 erythrocytic growth, LDH absorbance, 72 h; at 2 µM; hits give high values
[5] = target: Calcium-dependent protein kinase 1 (Plasmodium falciparum (isolate 3D7)) (UniProt P62344); experiment: PfCDPK1 kinase inhibitors, biochemical, TCAMS library (AID 1159585; cut-off not given, nearly all actives have IC50 up to about 0.98 µM;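 also: inhibitors leave more ATP so luminescence rises with inhibition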); details: recombinant PfCDPK1, Kinase-Glo ATP depletion luminescence
Calcium-dependent protein kinase 1 (Plasmodium falciparum (isolate 3D7)), sequence (P62344 whole entry, looked up): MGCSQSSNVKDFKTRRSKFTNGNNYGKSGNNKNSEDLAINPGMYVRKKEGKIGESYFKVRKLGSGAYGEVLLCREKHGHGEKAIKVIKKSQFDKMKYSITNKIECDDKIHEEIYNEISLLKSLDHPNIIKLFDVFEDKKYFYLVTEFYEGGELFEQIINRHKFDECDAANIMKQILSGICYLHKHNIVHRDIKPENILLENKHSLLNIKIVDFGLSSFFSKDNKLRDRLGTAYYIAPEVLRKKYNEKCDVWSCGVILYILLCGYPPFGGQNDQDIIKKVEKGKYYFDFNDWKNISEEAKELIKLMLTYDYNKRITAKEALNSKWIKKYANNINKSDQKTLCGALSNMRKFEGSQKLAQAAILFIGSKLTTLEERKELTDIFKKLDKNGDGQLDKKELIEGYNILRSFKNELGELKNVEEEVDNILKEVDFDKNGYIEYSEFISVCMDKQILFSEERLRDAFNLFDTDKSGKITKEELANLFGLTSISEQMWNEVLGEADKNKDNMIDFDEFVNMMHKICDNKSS

[6] = target: Plasmodium falciparum protein kinase 6 (PK6, PF3D7_1337100) (UniProt Q8IDW1); experiment: PfPK6 kinase inhibitors, biochemical, TCAMS library (AID 1159586); details: recombinant PfPK6, Kinase-Glo ATP depletion luminescence
Plasmodium falciparum protein kinase 6 (PK6, PF3D7_1337100), sequence (Q8IDW1 1-305): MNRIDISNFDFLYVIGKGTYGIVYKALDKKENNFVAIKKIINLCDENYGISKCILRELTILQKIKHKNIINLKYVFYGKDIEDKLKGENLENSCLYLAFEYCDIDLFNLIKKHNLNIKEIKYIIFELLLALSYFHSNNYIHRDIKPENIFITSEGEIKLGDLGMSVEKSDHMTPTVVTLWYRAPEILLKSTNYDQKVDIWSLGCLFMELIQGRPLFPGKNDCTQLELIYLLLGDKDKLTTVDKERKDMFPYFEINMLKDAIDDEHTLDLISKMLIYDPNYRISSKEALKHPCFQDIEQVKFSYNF

[7] = target: Protein kinase 7 (PK7), Plasmodium falciparum 3D7 (PF3D7_0213400) (UniProt Q7YTF7); experiment: inhibition of Plasmodium PK7 catalytic activity – biochemical, TCAMS antimalarial set, Kinase-Glo luminescence (AID 1159587); details: recombinant PfPK7, Kinase-Glo ATP depletion luminescence
Protein kinase 7 (PK7), Plasmodium falciparum 3D7 (PF3D7_0213400), sequence (Q7YTF7 1-343): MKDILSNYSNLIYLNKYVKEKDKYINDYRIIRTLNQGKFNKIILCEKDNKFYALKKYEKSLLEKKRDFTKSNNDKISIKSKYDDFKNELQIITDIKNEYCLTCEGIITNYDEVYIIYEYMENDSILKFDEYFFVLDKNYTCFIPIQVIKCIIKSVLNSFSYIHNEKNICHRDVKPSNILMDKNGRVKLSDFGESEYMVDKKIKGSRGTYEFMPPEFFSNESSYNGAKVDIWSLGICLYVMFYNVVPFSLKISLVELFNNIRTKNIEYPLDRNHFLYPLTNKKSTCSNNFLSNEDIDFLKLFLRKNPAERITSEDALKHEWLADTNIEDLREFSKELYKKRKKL

[8] = target: Calcium-dependent protein kinase 4 (Plasmodium falciparum (isolate 3D7)) (UniProt Q8IBS5); experiment: PfCDPK4 kinase inhibitors, biochemical, TCAMS library (AID 1159588; cut-off not given, nearly all actives have IC50 up to about 0.91 µM); details: recombinant PfCDPK4, Kinase-Glo ATP depletion luminescence
Calcium-dependent protein kinase 4 (Plasmodium falciparum (isolate 3D7)), sequence (Q8IBS5 whole entry, looked up): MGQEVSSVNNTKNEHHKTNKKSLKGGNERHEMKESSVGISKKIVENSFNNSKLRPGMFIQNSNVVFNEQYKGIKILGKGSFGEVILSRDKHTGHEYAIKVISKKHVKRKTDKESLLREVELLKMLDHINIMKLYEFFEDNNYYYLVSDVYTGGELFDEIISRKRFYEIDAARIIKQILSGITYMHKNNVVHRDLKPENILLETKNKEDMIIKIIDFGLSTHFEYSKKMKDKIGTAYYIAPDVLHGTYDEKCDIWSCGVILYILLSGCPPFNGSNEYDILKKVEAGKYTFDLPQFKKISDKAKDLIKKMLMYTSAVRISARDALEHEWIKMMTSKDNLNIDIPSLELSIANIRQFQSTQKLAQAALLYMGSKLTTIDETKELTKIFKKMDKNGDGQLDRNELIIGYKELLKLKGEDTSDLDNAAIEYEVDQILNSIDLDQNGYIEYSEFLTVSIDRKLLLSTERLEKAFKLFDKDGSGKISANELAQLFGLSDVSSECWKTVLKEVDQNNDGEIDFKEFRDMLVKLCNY

Compound | growth inhibition [1] | inhibition [2] | inhibition [3] [%] | growth inhibition [4] | outcome [5] | outcome [6] | outcome [7] | outcome [8]
CCN(CC(C)O)C(=O)c1ccc(-c2cccc(-c3nc4c(C)cccc4[nH]3)c2)cc1 (stereo not given) | 32% | 28% | -2 | 100% (active) | inactive | inactive | inactive | inactive
Cc1ccc2c(=O)cc(CCc3cccc(F)c3F)n(CC(=O)N(Cc3ccc(-c4ccc(C(F)(F)F)cc4)cc3)C3CCN(C)CC3)c2n1 | 76% (active) | 49% | 0 | 86% (active) | inactive | inactive | inactive | inactive
CC(C)(C)c1ccc(NC(=O)c2ccc(CN3CCCN(Cc4cccc(Cl)c4)CC3)cc2)cc1 | 7% | 43% | -3 | 96% (active) | inactive | inactive | inactive | inactive
Cc1ccc(Nc2nc(NN=Cc3cc4c(cc3Br)OCO4)nc(Nc3ccc([N+](=O)[O-])cc3)n2)cc1C | 89% (active) | 23% | -2 | 100% (active) | inactive | inactive | inactive | inactive
CC[C@H](NC(=O)c1c(CCCN2CCN(c3ccccc3)CC2)c(-c2ccccc2)nc2cc(O)ccc12)c1ccccc1 | 97% (active) | 12% | 6 | 96% (active) | inactive | inactive | inactive | inactive
NC(=O)c1ccc(C(=O)Nc2cccc(-c3csc(-c4nc5ccccc5[nH]4)c3)c2)cc1 | 35% | 14% | -4 | 100% (active) | inactive | inactive | inactive | inactive
CC(C)C[C@H](NC(=O)c1cc2ccccc2s1)C(=O)N[C@H]1CCN(Cc2ccc(I)c(OCCN3CCCC3)c2)C1 | 88% (active) | 3% | -1 | 92% (active) | inactive | inactive | inactive | inactive
Cn1nc(-c2ccccc2F)c2cc(C(=O)Nc3cccnc3)sc21 | 82% (active) | 5% | 3 | 92% (active) | inactive | inactive | inactive | inactive
COc1nc2c(CCN3CCC(NCc4ccc5c(c4)NCCO5)CC3)c(Cl)cnc2cc1F | 98% (active) | 23% | 1 | 102% (active) | inactive | inactive | inactive | inactive
CCOC(=O)c1ccc(N2CCN(c3cc(Cl)ccc3C)CC2)c(NC(=O)Nc2ccc(Cl)c(Cl)c2)c1 | 99% (active) | 10% | -5 | 99% (active) | inactive | inactive | inactive | inactive
CC(C)(C)c1ccc(CN2CCC(NC(=O)c3cc(-c4cccc(C(F)(F)F)c4)cs3)C2)cc1 (stereo not given) | 85% (active) | 24% | -1 | 98% (active) | inactive | inactive | inactive | inactive
O=C(NCCCCCN1CCC(c2ccc(O)cc2)CC1)c1ccc(-c2ccccc2)cc1 | -7% | 28% | -1 | 92% (active) | inactive | inactive | inactive | inactive
O=C(NC1CCN(Cc2ccccc2O)C1)c1ccc(-c2ccccc2)cc1 (stereo not given) | 25% | -5% | 4 | 99% (active) | inactive | inactive | inactive | inactive
COc1cc(-c2nnc(SCC(=O)Nc3cc(C)on3)n2C)cc(OC)c1O | 2% | 2% | 5 | 89% (active) | inactive | inactive | inactive | inactive
Cc1ccc(C(=O)Nc2ccc(C)c(OC3CCN(Cc4ccco4)C3)c2)cc1 (stereo not given) | 49% | 10% | 3 | 90% (active) | inactive | inactive | inactive | inactive
C=CCc1cc(SC)ccc1Oc1ccc(N)cc1 | 2% | 12% | 4 | 96% (active) | inactive | inactive | inactive | inactive
CC1(C)N=C(N)N=C(N)N1c1cccc(I)c1 | 85% (active) | 68% (active) | -2 | 95% (active) | inactive | inactive | inactive | inactive
Cc1onc(-c2ccccc2)c1-c1nc(NCc2ccccc2Cl)no1 | 92% (active) | 2% | -3 | 99% (active) | inactive | inactive | inactive | inactive
Cc1cc(-c2cccc(CNCc3ccc(F)cc3)c2)ccc1S(=O)(=O)NCCN1CCCC1 | 64% (active) | 49% | 4 | 101% (active) | inactive | inactive | inactive | inactive
COc1ccc(NS(=O)(=O)c2cccc(C(=O)Nc3ccc(C(F)(F)F)cc3)c2)cc1N1CCN(CC(C)C)CC1 | 4% | 5% | 2 | 94% (active) | inactive | inactive | inactive | inactive
